# Out of some 5,500 compounds screened, about 2,000 (36%) were called active. Roughly 18% stayed inconclusive and do not appear here. The list shows a part of the results. Values without a mark were called inactive. Rule as the data show it: active = normalized growth mostly below about 0.91 (no sharp cut-off); inconclusive = no clear call, values can overlap the other calls; inactive = mostly above about 0.92.
# Assay: chemical genetic growth profiling, strain panel (AID 1159580);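 also: tested at 20 µM; growth read once vehicle control cultures reached saturation at 30 °C; 1 = growth at the plate median or of vehicle wells; lower values mean less growth of the strain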
# Conditions: growth OD
# [1] = S. cerevisiae deletion strains, locus YAL013W, strain DEP1, hits give low values
# [2] = S. cerevisiae deletion strains, locus YDR150W, strain NUM1, hits give low values
# [3] = S. cerevisiae deletion strains, locus YGR078C, strain PAC10, hits give low values
# [4] = S. cerevisiae deletion strains, locus YJR075W, strain HOC1, hits give low values
# [5] = S. cerevisiae deletion strains, locus YMR307W, strain GAS1, hits give low values
# [6] = S. cerevisiae deletion strains, locus YNL322C, strain KRE1, hits give low values
# [7] = S. cerevisiae deletion strains, locus YBR229C, strain ROT2, hits give low values
# [8] = S. cerevisiae deletion strains, locus YDL101C, strain DUN1, hits give low values
# [9] = S. cerevisiae deletion strains, locus YEL061C, strain CIN8, hits give low values
# [10] = S. cerevisiae deletion strains, locus YHR030C, strain SLT2, hits give low values
# [11] = S. cerevisiae deletion strains, locus YJR043C, strain POL32, hits give low values
# [12] = S. cerevisiae deletion strains, locus YLR039C, strain RIC1, hits give low values
# [13] = S. cerevisiae deletion strains, locus YLR262C, strain YPT6, hits give low values
# [14] = S. cerevisiae deletion strains, locus YNL153C, strain GIM3, hits give low values
# [15] = S. cerevisiae deletion strains, locus YPL241C, strain CIN2, hits give low values
compound,measurement,setting,value
COc1cc(CNC(=O)CCCCCCC(C)C)ccc1O,normalized growth,[1],0.944
same,normalized growth,"S. cerevisiae deletion strains, locus YAL040C, strain CLN3, hits give low values",0.986
same,normalized growth,"S. cerevisiae deletion strains, locus YCL061C, strain MRC1 (second series), hits give low values",0.993
same,normalized growth,[2],1
same,normalized growth,"S. cerevisiae deletion strains, locus YDR363W, strain ESC2, hits give low values",0.974
same,normalized growth,"S. cerevisiae deletion strains, locus YER002W, strain NOP16, hits give low values",1
same,normalized growth,[3],0.999
same,normalized growth,[4],0.988
same,normalized growth,[5],0.973
same,normalized growth,"S. cerevisiae deletion strains, locus YNL175C, strain NOP13, hits give low values",1.01
same,normalized growth,"S. cerevisiae deletion strains, locus YNL197C, strain WHI3, hits give low values",0.981
same,normalized growth,"S. cerevisiae deletion strains, locus YNL224C, strain SQS1, hits give low values",0.981
same,normalized growth,[6],0.983
same,normalized growth,"S. cerevisiae deletion strains, locus YOR083W, strain WHI5 (second series), hits give low values",0.981
CCC[C@H]1CC2=C(C[C@@H](CC)CC3=C1C(=O)OC3=O)C(=O)OC2=O,normalized growth,"S. cerevisiae deletion strains, locus YBR021W, strain FUR4, hits give low values",1
same,normalized growth,[7],1.01
same,normalized growth,"S. cerevisiae deletion strains, locus YCL029C, strain bik1, hits give low values",1.02
same,normalized growth,"S. cerevisiae deletion strains, locus YDL035C, strain GPR1, hits give low values",1.03
same,normalized growth,"S. cerevisiae deletion strains, locus YDL074C, strain BRE1, hits give low values",1.02
same,normalized growth,[8],1.02
same,normalized growth,"S. cerevisiae deletion strains, locus YDL134C, strain PPH21, hits give low values",1.01
same,normalized growth,"S. cerevisiae deletion strains, locus YDL185W, strain tfp1, hits give low values",1.01
same,normalized growth,"S. cerevisiae deletion strains, locus YDL192W, strain arf1, hits give low values",1.02
same,normalized growth,"S. cerevisiae deletion strains, locus YDR101C, strain arx1, hits give low values",1.03
same,normalized growth,[2],1.01
same,normalized growth,"S. cerevisiae deletion strains, locus YDR162C, strain NBP2, hits give low values",1.01
same,normalized growth,"S. cerevisiae deletion strains, locus YDR318W, strain mcm21, hits give low values",0.998
same,normalized growth,"S. cerevisiae deletion strains, locus YDR388W, hits give low values",1.02
same,normalized growth,"S. cerevisiae deletion strains, locus YDR502C, strain sam2, hits give low values",1.01
same,normalized growth,[9],1.01
same,normalized growth,"S. cerevisiae deletion strains, locus YER110C, hits give low values",1.02
same,normalized growth,"S. cerevisiae deletion strains, locus YER155C, strain BEM2, hits give low values",1.01
same,normalized growth,"S. cerevisiae deletion strains, locus YER167W, strain BCK2, hits give low values",1.01
same,normalized growth,"S. cerevisiae deletion strains, locus YGL078C, strain dbp3, hits give low values",0.65 (active)
same,normalized growth,"S. cerevisiae deletion strains, locus YGL086W, strain mad1, hits give low values",1.05
same,normalized growth,"S. cerevisiae deletion strains, locus YGL248W, strain PDE1, hits give low values",1
same,normalized growth,[3],1.01
same,normalized growth,"S. cerevisiae deletion strains, locus YGR135W, strain pre9, hits give low values",1
same,normalized growth,"S. cerevisiae deletion strains, locus YGR252W, strain gcn5, hits give low values",0.969
same,normalized growth,[10],1.01
same,normalized growth,"S. cerevisiae deletion strains, locus YHR079C, strain IRE1 (second series), hits give low values",1.02
same,normalized growth,"S. cerevisiae deletion strains, locus YHR094C, strain hxt1, hits give low values",1.01
same,normalized growth,"S. cerevisiae deletion strains, locus YHR129C, strain ARP1, hits give low values",1.02
same,normalized growth,"S. cerevisiae deletion strains, locus YHR200W, strain rpn10, hits give low values",1
same,normalized growth,"S. cerevisiae deletion strains, locus YIL066C, strain RNR3, hits give low values",1.02
same,normalized growth,"S. cerevisiae deletion strains, locus YIL073C, strain SPO22, hits give low values",1.07
same,normalized growth,"S. cerevisiae deletion strains, locus YIL125W, strain kgd1, hits give low values",0.875 (active)
same,normalized growth,"S. cerevisiae deletion strains, locus YIR030C, strain dcg1, hits give low values",1.01
same,normalized growth,"S. cerevisiae deletion strains, locus YJL095W, strain BCK1, hits give low values",1.01
same,normalized growth,"S. cerevisiae deletion strains, locus YJL134W, strain LCB3, hits give low values",1.01
same,normalized growth,"S. cerevisiae deletion strains, locus YJL168C, strain set2, hits give low values",1.01
same,normalized growth,"S. cerevisiae deletion strains, locus YJL187C, strain SWE1 (second series), hits give low values",1.02
same,normalized growth,[11],1.01
same,normalized growth,[4],1.01
same,normalized growth,"S. cerevisiae deletion strains, locus YKL009W, strain mrt4, hits give low values",0.663 (active)
same,normalized growth,"S. cerevisiae deletion strains, locus YKL068W, hits give low values",0.979
same,normalized growth,"S. cerevisiae deletion strains, locus YKL085W, strain MDH1 (second series), hits give low values",0.932
same,normalized growth,"S. cerevisiae deletion strains, locus YKL085W, strain MDH1, hits give low values",0.932
same,normalized growth,"S. cerevisiae deletion strains, locus YKL190W, strain CNB1, hits give low values",1.01
same,normalized growth,"S. cerevisiae deletion strains, locus YKR001C, strain vps1, hits give low values",1.02
same,normalized growth,[12],1.04
same,normalized growth,"S. cerevisiae deletion strains, locus YLR058C, strain SHM2, hits give low values",1.01
same,normalized growth,"S. cerevisiae deletion strains, locus YLR102C, strain apc9, hits give low values",1.02
same,normalized growth,[13],1.02
same,normalized growth,"S. cerevisiae deletion strains, locus YLR268W, strain sec22, hits give low values",1.04
same,normalized growth,"S. cerevisiae deletion strains, locus YLR330W, strain CHS5, hits give low values",1.01
same,normalized growth,"S. cerevisiae deletion strains, locus YLR342W, strain FKS1 (second series), hits give low values",1.03
same,normalized growth,"S. cerevisiae deletion strains, locus YLR371W, strain rom2, hits give low values",1.03
same,normalized growth,"S. cerevisiae deletion strains, locus YLR418C, strain cdc73, hits give low values",0.991
same,normalized growth,"S. cerevisiae deletion strains, locus YML016C, strain PPZ1, hits give low values",1
same,normalized growth,"S. cerevisiae deletion strains, locus YML032C, strain rad52, hits give low values",0.999
same,normalized growth,"S. cerevisiae deletion strains, locus YML124C, strain tub3, hits give low values",1.01
same,normalized growth,"S. cerevisiae deletion strains, locus YMR078C, strain ctf18, hits give low values",1.01
same,normalized growth,"S. cerevisiae deletion strains, locus YMR223W, strain ubp8, hits give low values",0.987
same,normalized growth,[5],0.947
same,normalized growth,"S. cerevisiae deletion strains, locus YNL067W, strain RPL9B, hits give low values",1.01
same,normalized growth,[14],1.02
same,normalized growth,"S. cerevisiae deletion strains, locus YNL233W, strain BNI4, hits give low values",0.999
same,normalized growth,"S. cerevisiae deletion strains, locus YNL250W, strain rad50, hits give low values",0.814 (active)
same,normalized growth,"S. cerevisiae deletion strains, locus YNL271C, strain bni1, hits give low values",0.845 (active)
same,normalized growth,"S. cerevisiae deletion strains, locus YNL298W, strain CLA4, hits give low values",0.818 (active)
same,normalized growth,"S. cerevisiae deletion strains, locus YNL307C, strain MCK1, hits give low values",1.02
same,normalized growth,[6],1.01
same,normalized growth,"S. cerevisiae deletion strains, locus YNR052C, strain pop2, hits give low values",0.998
same,normalized growth,"S. cerevisiae deletion strains, locus YOL006C, strain TOP1, hits give low values",1.08
same,normalized growth,"S. cerevisiae deletion strains, locus YOL012C, strain htz1",0.773
same,normalized growth,"S. cerevisiae deletion strains, locus YOL147C, strain pex11, hits give low values",1.01
same,normalized growth,"S. cerevisiae deletion strains, locus YOR061W, strain CKA2, hits give low values",1.01
same,normalized growth,"S. cerevisiae deletion strains, locus YOR069W, strain VPS5, hits give low values",1.02
same,normalized growth,"S. cerevisiae deletion strains, locus YOR136W, strain idh2, hits give low values",1.04
same,normalized growth,"S. cerevisiae deletion strains, locus YOR144C, strain elg1, hits give low values",1.01
same,normalized growth,"S. cerevisiae deletion strains, locus YOR184W, strain ser1, hits give low values",1.02
same,normalized growth,"S. cerevisiae deletion strains, locus YOR316C, strain cot1, hits give low values",1.02
same,normalized growth,[15],1.01
same,normalized growth,"S. cerevisiae deletion strains, locus YPR119W, strain clb2, hits give low values",1.02
same,normalized growth,"S. cerevisiae deletion strains, locus YPR141C, strain kar3, hits give low values",0.896 (active)
same,normalized growth,"S. cerevisiae deletion strains, locus YPR163C, strain tif3, hits give low values",1.01
same,normalized growth,"S. cerevisiae deletion strains, locus YPR167C, strain met16, hits give low values",0.998
same,normalized growth,"S. cerevisiae deletion strains, strain wtn01, hits give low values",1.06
CSC1=NCN(Cc2ccccc2)CN1,normalized growth,[1],0.991
same,normalized growth,[7],0.996
same,normalized growth,[8],1
same,normalized growth,[2],1.01
same,normalized growth,[9],0.981
same,normalized growth,[3],1
same,normalized growth,[10],1.02
same,normalized growth,"S. cerevisiae deletion strains, locus YHR087W, strain rtc3, hits give low values",1
same,normalized growth,[11],1
same,normalized growth,[4],0.99
same,normalized growth,[12],0.969
same,normalized growth,"S. cerevisiae deletion strains, locus YLR058C, strain SHM2 (second series), hits give low values",1.01
same,normalized growth,"S. cerevisiae deletion strains, locus YLR085C, strain ARP6, hits give low values",0.954
same,normalized growth,[13],0.972
same,normalized growth,"S. cerevisiae deletion strains, locus YML094W, strain GIM5, hits give low values",0.981
same,normalized growth,"S. cerevisiae deletion strains, locus YMR219W, strain ESC1, hits give low values",0.986
same,normalized growth,"S. cerevisiae deletion strains, locus YMR263W, strain SAP30, hits give low values",1
same,normalized growth,[14],1.02
same,normalized growth,"S. cerevisiae deletion strains, locus YNL298W, strain CLA4 (second series), hits give low values",1
same,normalized growth,[6],0.972
same,normalized growth,"S. cerevisiae deletion strains, locus YNR030W, strain Alg12, hits give low values",0.977
same,normalized growth,"S. cerevisiae deletion strains, locus YPL055C, strain LGE1, hits give low values",1.06
same,normalized growth,[15],0.987
same,normalized growth,"S. cerevisiae deletion strains, locus YPR135W, strain CTF4, hits give low values",1.1
same,normalized growth,"S. cerevisiae strains, strain wild type, hits give low values",0.98

# — PubChem BioAssay AID1159580 (chemical genetic matrix, 2015)
